Key:
Settings in all cases: Compound Concentration (nM):1000
JNK1 = test system: T1, JNK1
T1 construct: gene MAPK8

JNK2 = test system: T2, JNK2
T2 construct: gene MAPK9

JNK3 = test system: T3, JNK3
T3 construct: gene MAPK10

KIT(A829P) = test system: KIT(A829P)
KIT(D816H) = test system: KIT(D816H)
KIT(D816V) = test system: KIT(D816V)
KIT(L576P) = test system: KIT(L576P)
KIT(V559D) = test system: KIT(V559D)
KIT(V559D,T670I) = test system: KIT(V559D,T670I)
KIT(V559D,V654A) = test system: KIT(V559D,V654A)
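Also: KINOMEscan scanMAX binding as percent activity remaining versus control; lower means stronger binding.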

| Structure (SMILES) | Percent Control (JNK1) [%] | Percent Control (JNK2) [%] | Percent Control (JNK3) [%] | Percent Control (KIT(A829P)) [%] | Percent Control (KIT(D816H)) [%] | Percent Control (KIT(D816V)) [%] | Percent Control (KIT(L576P)) [%] | Percent Control (KIT(V559D)) [%] | Percent Control (KIT(V559D,T670I)) [%] | Percent Control (KIT(V559D,V654A)) [%] |
| --- | --- | --- | --- | --- | --- | --- | --- | --- | --- | --- |
| COc1cc(N2CCN(C(C)C)CC2)ccc1Nc1nc(Nc2ccc(F)cc2C(=O)NC[C@@H](O)CO)c2cc[nH]c2n1 [GSK1392956A] | 0 | 0.1 | 0.1 | 88 | 57 | 100 | 100 | 100 | 96 | 98 |
| CN(C)c1cc2c(Nc3ccc4c(cnn4Cc4ccccc4)c3)ncnc2cn1 [GW282974X] | 87 | 92 | 82 | 70 | 62 | 90 | 100 | 100 | 96 | 100 |
| Cl.O=C(Nc1ccc(Oc2ccc3[nH]c(NC(=O)c4ccco4)nc3c2)cc1)Nc1cc(C(F)(F)F)ccc1F [GW683134A] | 85 | 86 | 100 | 15 | 96 | 48 | 0 | 0 | 2.3 | 10 |
| COc1ccc2c(-c3ccnc(Nc4cccc(OC(F)(F)F)c4)n3)cnn2n1 [GW810372X] | 22 | 60 | 41 | 83 | 77 | 87 | 88 | 88 | 86 | 100 |
| O=C(Nc1n[nH]c2nc(-c3ccc(O)cc3)c(Br)cc12)C1CC1 [SB-725317] | 35 | 85 | 80 | 100 | 100 | 94 | 56 | 71 | 100 | 96 |
| COc1ccc2cc(-c3c(-c4ccncc4)nc(-c4ccc(S(C)(=O)=O)cc4C)n3C)ccc2c1 [SB-633825] | 73 | 24 | 20 | 52 | 46 | 74 | 77 | 65 | 88 | 89 |
| C/C(Nc1ccc(S(N)(=O)=O)cc1)=C1/C(=O)Nc2ccccc21 [GW335962X] | 32 | 31 | 30 | 76 | 73 | 92 | 90 | 100 | 80 | 87 |
| COc1cc(/C=N/Nc2ncnc3[nH]ncc23)ccc1O [GW578748X] | 40 | 49 | 37 | 36 | 26 | 22 | 51 | 44 | 100 | 52 |
| NS(=O)(=O)c1ccc(N/N=C2\C(=O)Nc3ccc(C(=O)NCCc4c[nH]cn4)cc32)cc1 [GW300660X] | 61 | 89 | 96 | 85 | 41 | 94 | 100 | 100 | 100 | 100 |
| CC(C)COC(=O)c1ccc2c(c1)/C(=C/Nc1ccc(S(N)(=O)=O)cc1)C(=O)N2 [GW416981X] | 44 | 65 | 71 | 53 | 20 | 22 | 57 | 100 | 100 | 100 |
| CCc1ccc(Oc2nccc(-c3c(-c4ccc(F)cc4)ncn3C3CCNCC3)n2)cc1 [SB-242719] | 65 | 15 | 17 | 94 | 73 | 100 | 85 | 95 | 94 | 74 |
| CN1CCN(C(=O)c2ccc(NC(=O)Nc3ccc(N(C)c4ccnc(Nc5ccc(CS(C)(=O)=O)cc5)n4)cc3)cc2)CC1.Cl [GW830263A] | 5.5 | 19 | 8.6 | 0 | 27 | 23 | 0 | 0 | 0.1 | 9.1 |
| Cc1cc(O)cc(C)c1/C=C/c1cncc(C(N)=O)c1 [GW435821X] | 84 | 100 | 100 | 92 | 65 | 90 | 4.4 | 1 | 100 | 95 |
| COC(=O)Nc1nc2ccc(Oc3ccc(NC(=O)Nc4cc(C(F)(F)F)ccc4F)cc3)cc2s1.Cl [GW693917A] | 87 | 60 | 79 | 1.9 | 39 | 61 | 0 | 0.2 | 2.5 | 20 |
| COc1ccc2[nH]c3c4[nH]c5ccc(OC)cc5c4c4c(c3c2c1)C(=O)NC4=O [GW296115X] | 82 | 55 | 31 | 15 | 6.6 | 1.7 | 8.2 | 9 | 49 | 66 |
| Cl.c1ccc(Cc2nc3ccc(Nc4ncnc5ccccc45)cc3[nH]2)cc1 [GR269666A] | 91 | 100 | 100 | 100 | 100 | 100 | 100 | 91 | 100 | 85 |
| Cl.O=C(O[C@H]1CN[C@H](C#Cc2cc3ncnc(Nc4ccc5c(cnn5Cc5ccccc5)c4)c3s2)C1)N1CCOCC1 [GSK200398A] | 90 | 91 | 88 | 100 | 69 | 100 | 100 | 100 | 87 | 100 |
| COc1cc2ncn(-c3cc(O[C@H](C)c4ccccc4Cl)c(C(N)=O)s3)c2cc1OC [GSK237701A] | 88 | 79 | 81 | 11 | 14 | 14 | 34 | 33 | 12 | 81 |
| NS(=O)(=O)c1ccc(N/N=C2\C(=O)Nc3ccc(Cl)cc32)cc1 [GW280670X] | 84 | 100 | 100 | 100 | 100 | 100 | 67 | 81 | 100 | 58 |
| Cl.O=C(Nc1ccc(Oc2ccc3[nH]c(NC(=O)c4ccccc4)nc3c2)cc1)Nc1cc(C(F)(F)F)ccc1F [GW709042A] | 85 | 99 | 100 | 20 | 84 | 79 | 2.9 | 0.8 | 4.9 | 20 |

| Structure (SMILES) | Percent Control (JNK1) [%] | Percent Control (JNK2) [%] | Percent Control (JNK3) [%] | Percent Control (KIT(A829P)) [%] | Percent Control (KIT(D816H)) [%] | Percent Control (KIT(D816V)) [%] | Percent Control (KIT(L576P)) [%] | Percent Control (KIT(V559D)) [%] | Percent Control (KIT(V559D,T670I)) [%] | Percent Control (KIT(V559D,V654A)) [%] |
| --- | --- | --- | --- | --- | --- | --- | --- | --- | --- | --- |
| NS(=O)(=O)c1ccc(N/N=C2\C(=O)Nc3ccc(C(=O)NCc4ccncc4)cc32)cc1 [GW300657X] | 55 | 40 | 38 | 47 | 14 | 61 | 83 | 87 | 89 | 100 |
| CCn1c(-c2nonc2N)nc2c(C#CC(C)(C)O)nc(OCCNC)cc21.Cl [GSK949675] | 97 | 100 | 96 | 98 | 22 | 13 | 100 | 100 | 100 | 100 |
| NS(=O)(=O)c1ccc(N/N=C2\C(=O)Nc3ccc(-c4cnco4)cc32)cc1 [GW276655] | 87 | 83 | 83 | 79 | 69 | 100 | 55 | 58 | 100 | 100 |
| Nc1ncnc2occ(-c3ccc(NC(=O)Nc4cc(C(F)(F)F)ccc4F)cc3)c12 [GW770249X] | 99 | 9.2 | 100 | 7.5 | 32 | 14 | 0 | 0 | 0.5 | 7.5 |
| CCS(=O)(=O)c1ccc(OC)c(Nc2ncc(-c3cccc(OC)c3)o2)c1 [GW580509X] | 76 | 89 | 95 | 83 | 52 | 42 | 0 | 2.3 | 66 | 79 |
| COc1cc(C=NNc2ncnc3c2cnn3-c2ccccc2)ccc1O [GW513184X] | 99 | 94 | 82 | 100 | 84 | 40 | 17 | 35 | 65 | 74 |
| COc1ccccc1-c1cc(/C=C2\C(=O)Nc3ncc(Br)cc32)cc(Br)c1O [GW442130X] | 52 | 43 | 30 | 100 | 100 | 100 | 76 | 65 | 100 | 62 |
| Cl.O=S1CCN(Cc2ccc(-c3ccc4ncnc(Nc5ccc(OCc6ccccc6)c(F)c5)c4c3)o2)CC1 [GW576924A] | 100 | 100 | 100 | 100 | 100 | 100 | 100 | 100 | 94 | 100 |
| COc1cccc(-n2ncc3c(N/N=C/c4ccncc4)ncnc32)c1 [GW784752X] | 99 | 83 | 96 | 100 | 46 | 100 | 84 | 89 | 38 | 100 |
| COc1cccc(-c2c[nH]c3c(N/N=C/c4ccncc4)ncnc23)c1 [GW814408X] | 99 | 97 | 90 | 27 | 12 | 9.8 | 2.1 | 1.7 | 12 | 33 |
| COc1cc(C)c(N(C)C(=O)CN(C)C)cc1Nc1nc(Nc2cccc(F)c2C(N)=O)c2cc[nH]c2n1 [GSK2219385] | 88 | 74 | 83 | 100 | 60 | 81 | 100 | 100 | 100 | 93 |
| C[C@@H](Oc1cc(-n2cnc3ccc(OC4CCN(C)CC4)cc32)sc1C(N)=O)c1ccccc1Cl [GSK579289A] | 82 | 98 | 96 | 49 | 1.7 | 48 | 31 | 30 | 41 | 95 |
| CC1=C(C(=O)Nc2ccc3[nH]ncc3c2)C(c2ccc3ccccc3c2)CC(=O)N1 (stereo not shown) [GSK270822A] | 78 | 80 | 82 | 55 | 70 | 78 | 71 | 72 | 84 | 98 |
| CC1=C(C(=O)Nc2ccc3[nH]ncc3c2)C(c2ccc(Cl)c(Cl)c2)CC(=O)N1 (stereo not shown) [GSK299115A] | 84 | 73 | 77 | 79 | 78 | 94 | 100 | 100 | 94 | 100 |
| COc1cc2ncnc(Nc3ccc4c(cnn4Cc4ccccc4)c3)c2cc1OC.Cl [GW282449A] | 100 | 100 | 100 | 100 | 100 | 100 | 100 | 98 | 100 | 93 |
| CCS(=O)(=O)c1ccc(OC)c(Nc2ncc(-c3cccc(F)c3)o2)c1 [GW621970X] | 69 | 92 | 94 | 63 | 51 | 39 | 3 | 4.8 | 35 | 90 |
| O=C1Nc2ccc(C(=O)c3ccco3)cc2C1=Cc1cc(Cl)c(O)c(Cl)c1 [GW406108X] | 64 | 70 | 64 | 83 | 69 | 81 | 38 | 52 | 78 | 100 |
| COc1ccc(COc2ccc(Cc3cnc(N)nc3N)cc2OC)cc1 [GW632580X] | 85 | 93 | 94 | 100 | 68 | 96 | 93 | 96 | 100 | 100 |
| CN(C)CCNC(=O)Nc1ccc(N(C)c2ccnc(Nc3ccc(CS(C)(=O)=O)cc3)n2)cc1.Cl [GW830900A] | 43 | 65 | 55 | 31 | 45 | 52 | 0 | 0 | 14 | 72 |
| NS(=O)(=O)c1ccc(Nc2ncc(-c3ccccc3)o2)cc1 [GW572399X] | 64 | 100 | 99 | 92 | 100 | 100 | 37 | 26 | 92 | 100 |

— PMC7826789 (International Journal of Molecular Sciences, 2021)
